Measured values published in the supplement of paper PMC6555819.

Assays:
Assay in all cases: PBM binding z-score (relative to random genomic background probes); higher = stronger binding; sequences stand for … in GC…GCGATTGACAGCGTAGAATGAAGG
[1] = test system: FXR:RXRa (NR concentration 270 nM, RXRa partner concentration 90 nM)
Summary of the method: (§1)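 Binding buffer was PBS pH 7.4 with 2% milk, 0.02% Triton X-100, 1 mM DTT, 0.2 mg/mL BSA and 0.4 mg/ml salmon testes DNA. In it, ligand-free nuclear receptor dimers were incubated 1 h on custom Agilent 4×180K protein-binding microarrays carrying double-stranded probes. Antibodies against each partner (one per run) detected binding, and z-scores were calculated against random background probes after regression normalization of scanned fluorescence.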

[2] = test system: LXRa:RXRa (NR concentration 270 nM, RXRa partner concentration 90 nM)
Summary of the method: as §1

[3] = test system: LXRa homodimer (NR concentration 270 nM)
Summary of the method: as §1

[4] = test system: LXRb:RXRa (NR concentration 270 nM, RXRa partner concentration 90 nM)
Summary of the method: as §1

[5] = test system: LXRb homodimer (NR concentration 270 nM)
Summary of the method: as §1

[6] = test system: PPARa:RXRa (NR concentration 270 nM, RXRa partner concentration 90 nM)
Summary of the method: as §1

[7] = test system: PPARg:RXRa (NR concentration 180 nM, RXRa partner concentration 90 nM)
Summary of the method: as §1

[8] = test system: PPARg:RXRa 270nM:90nM, anti-RXR (NR concentration 270 nM, RXRa partner concentration 90 nM)
Summary of the method: as §1

[9] = test system: PPARg:RXRa 30nM:10nM, anti-RXR (NR concentration 30 nM, RXRa partner concentration 10 nM)
Summary of the method: as §1

[10] = test system: PPARg:RXRa 90nM:30nM, anti-RXR (NR concentration 90 nM, RXRa partner concentration 30 nM)
Summary of the method: as §1

[11] = test system: PPARg:RXRa DBDmut IVT, anti-RXR (DBD mutation: RXRa K156A/R161A, NR concentration 270 nM, RXRa partner concentration 90 nM)
Summary of the method: as §1

[12] = test system: PPARg:RXRa IVT, anti-PPARg (NR concentration 270 nM, RXRa partner concentration 90 nM)
Summary of the method: as §1

[13] = test system: PPARg DBDmut:RXRa IVT, anti-PPARg (DBD mutation: PPARg1 K132A/R137A, NR concentration 270 nM, RXRa partner concentration 90 nM)
Summary of the method: as §1

[14] = test system: PPARg DBDmut IVT, anti-PPARg (DBD mutation: PPARg1 K132A/R137A, NR concentration 270 nM)
Summary of the method: as §1

[15] = test system: PPARg homodimer (NR concentration 180 nM)
Summary of the method: as §1

[16] = test system: PXR:RXRa (NR concentration 270 nM, RXRa partner concentration 90 nM)
Summary of the method: as §1

[17] = test system: PXR homodimer (NR concentration 270 nM)
Summary of the method: as §1

[18] = test system: RARa:RXR (NR concentration 270 nM, RXRa partner concentration 90 nM)
Summary of the method: as §1

[19] = test system: RARa homodimer (NR concentration 270 nM)
Summary of the method: as §1

[20] = test system: RARb:RXRa (NR concentration 270 nM, RXRa partner concentration 90 nM)
Summary of the method: as §1

Row | Sequence | PBM binding z-score [1] | PBM binding z-score [2] | PBM binding z-score [3] | PBM binding z-score [4] | PBM binding z-score [5] | PBM binding z-score [6] | PBM binding z-score [7] | PBM binding z-score [8] | PBM binding z-score [9] | PBM binding z-score [10] | PBM binding z-score [11] | PBM binding z-score [12] | PBM binding z-score [13] | PBM binding z-score [14] | PBM binding z-score [15] | PBM binding z-score [16] | PBM binding z-score [17] | PBM binding z-score [18] | PBM binding z-score [19] | PBM binding z-score [20]
1 | GCATATAGGTAATACAAGGCGAAAGTCCGATTGT | 0.229 | 0.00213 | 0.175 | -0.106 | -0.482 | 0.752 | 0.874 | 0.503 | 0.39 | 0.229 | 4.13 | 2.28 | 0.423 | 0.106 | 0.176 | 0.00476 | -0.179 | 0.458 | -0.221 | -0.0161
2 | ATACCAAGGTGATCGTGAGGTCGTTGACACTAAC | 2.81 | 1.92 | 0.798 | 1.38 | -0.392 | 1.59 | 0.583 | 0.586 | 0.0332 | 0.0166 | 0.337 | 1.12 | -0.329 | 0.642 | 1.07 | 3.23 | 1.34 | 2.52 | 0.306 | 1.4
3 | CCGACTGGGGCAGAAAGATTACCATACCATCCGG | -0.557 | -0.807 | -0.423 | -0.639 | -1 | -0.291 | 0.958 | -0.112 | -0.469 | -0.456 | 1.53 | 0.903 | -0.59 | -1.13 | -0.627 | -0.737 | -0.227 | -0.36 | -0.0256 | 0.0416
4 | CCTGCTAGGTCAATGATCAGCTAAAGCAGCTCGC | 2.71 | 1.96 | -0.345 | 1.3 | -0.139 | 2.62 | 1.98 | 2.46 | 0.000172 | 1.24 | 4.45 | 3.19 | -0.369 | -0.701 | 1.17 | 0.559 | -0.751 | 1.13 | -0.385 | 3.62
5 | CCCACTGGGGCAAGGTTACCATAACGCACAGCCA | 0.184 | 0.769 | -0.0723 | 0.417 | -0.882 | 2.46 | 4.81 | 4.76 | 1.92 | 4.56 | 4.18 | 5.58 | 2.71 | 0.0183 | 1.07 | 0.144 | -0.536 | 1.05 | 0.0116 | 1.75
6 | TCGAGTAGGTTAGTCGGGGCACTCAGCCAACATA | 0.251 | 0.253 | -0.0703 | 0.402 | -1.06 | 0.681 | 0.103 | 0.749 | 0.995 | 0.753 | 2.29 | 2.16 | -0.475 | -0.114 | 0.481 | 0.0586 | -0.241 | 0.247 | -0.581 | 0.524
7 | CTCGAAAGGGCGGTTGAGGTGAGTATACGGATAA | 1.23 | -0.197 | -0.251 | -0.253 | -0.452 | 0.0374 | 0.00915 | -0.518 | -0.508 | -0.301 | -0.112 | -0.15 | 0.116 | 0.0622 | 0.247 | 0.233 | 0.128 | 0.395 | -0.275 | 1.08
8 | CGAACTAGGTCATCCAGTACAGTGAATACATTGA | 4.18 | 2.86 | 0.599 | 2.59 | 0.209 | 4.82 | 7.93 | 6.36 | 4.02 | 5.81 | 8.25 | 8.35 | 2.09 | 1.3 | 1.76 | 2.09 | 1.66 | 2.26 | 0.426 | 3.78
9 | GCGACTGGGGCAAAGAAGGTTACCATAAGGTTGG | 1.24 | 0.788 | -0.0747 | 1.06 | -0.824 | 1.72 | 1.56 | 2.22 | 0.513 | 1.66 | 4.68 | 3.4 | -0.0271 | -0.382 | 0.618 | 1.11 | -0.136 | 1.22 | -0.528 | 1.59
10 | CGTACTAGGTCATTGACAGGACAGTGAATAGTAA | 4.65 | 3.15 | 0.997 | 2.29 | 0.27 | 4.07 | 6.36 | 5.47 | 3.06 | 4.93 | 7.67 | 7.54 | 3.72 | 3.85 | 3.05 | 1.64 | 0.269 | 2.54 | 0.282 | 3.67
11 | CCTGCTAGGTCATGGTCTGCTAATCTACAGTATG | 3.19 | 2.35 | 0.138 | 1.97 | -0.218 | 3.4 | 2.18 | 3.48 | 1.08 | 2.49 | 4.68 | 3.6 | 0.818 | -0.517 | 0.597 | 1.33 | -0.00693 | 2.22 | -0.00634 | 3.87
12 | CCTGCTAGGTCATGGTCATCTAATCTACAGTATG | 3.56 | 2.73 | 0.055 | 1.89 | -0.408 | 3.6 | 2.73 | 3.03 | 0.662 | 1.85 | 4.28 | 3.88 | 0.258 | 0.159 | 1.51 | 1.53 | -0.321 | 2.23 | 0.16 | 3.76
13 | TCATATAGGTAAAGGTCAAAGTCGAACGATATGA | 6.53 | 6.13 | 4.7 | 5.5 | 2.62 | 6.15 | 7.64 | 6.9 | 6.04 | 7.15 | 4.49 | 5.4 | 2.71 | 1.9 | 5.15 | 5.54 | 1.88 | 6.36 | 3.75 | 5.17
14 | ACAGACAGGTGATGAAGGTATCTCAGGCTATCAT | -0.127 | -0.162 | -0.557 | -0.354 | -0.55 | -0.193 | 0.506 | -0.135 | -0.034 | -0.24 | -0.101 | 0.167 | -0.0054 | -0.542 | 0.117 | -0.369 | 0.175 | -0.241 | -0.481 | 0.0103
